112 compounds from PubChem BioAssay AID493240 (Broad Institute, 2011) can be followed below.

About 270 (21%) of roughly 1,300 compounds were called active. The rule behind the calls is not given here. These entries were drawn from the full list. Entries that show only a call come without a potency. Potency and affinity values are given separately.

This assay is described as follows: cytotoxicity in parental SK-MEL-5 melanoma cells – cell-based, CellTiter-Glo, cherry-picked, set 3, orthogonal assay for MITF inhibitor project, dose response (AID 493240). Particulars: SK-MEL-5 viability, ATP luminescence (CellTiter-Glo), 24 h; series mostly up to 35 µM.
For the compound `C=CCN1C(=O)S/C(=C\c2ccc(N3CCOCC3)cc2C)C1=O`, the outcome was inactive.
Then `Cc1ccc(C)c(C(=O)Cn2ncc(Cl)c(Cl)c2=O)c1`, with “inactive”; and `Cc1ccc(SCCC(=O)N2CCC(C)CC2)cc1`, with “inactive”.
To `CS(=O)(=O)N1CCN(c2nc3ccc(Cl)cc3s2)CC1` belongs “inactive”; to `O=C(Nc1ccc(F)cc1F)c1cc2ccccc2oc1=O`, “inactive”.
Take `COc1ccc(CCC(=O)N2CCc3ccccc32)cc1`: the result was inactive.
To `CCOc1ccc(N(CC(=O)Nc2ccc(OC)cc2)S(C)(=O)=O)cc1` belongs “inactive”.
For `COc1ccc(C(=O)Nc2ccc3c(c2)OCCO3)cc1Br`, the result was inactive.
Consider `Cn1c(/C=C/c2ccc(Cl)cc2)nc2ccccc2c1=O`, for which the outcome was inactive.
Then `COc1cccc(-c2csc3ncnc(Sc4nnnn4C)c23)c1`, with “inactive”; and `Cn1c(/C(C#N)=C/c2ccc(-c3ccc(S(N)(=O)=O)cc3)o2)nc2ccccc21`, with “inactive”.
To `CC1CCCCC1NC(=O)/C(C#N)=C/c1ccccc1F` (configuration not stated) belongs “inactive”; to `O=C1c2cc([N+](=O)[O-])cc3cc([N+](=O)[O-])cc(c23)C(=O)N1c1ccccn1`, “inactive”.
Then `N#C/C(=C\c1cccs1)C(=O)NCC1CCCO1` (configuration not stated), with “inactive”.
Turning to `N/C(=N\OC(=O)c1ccc([N+](=O)[O-])cc1)c1ccc(Br)cc1`, the result was inactive.
Then `CC(C)N=c1c([N+](=O)[O-])nn(C)n1O`, with “inactive”; and `CCN1CCc2c(sc(NC(=O)c3ccc(S(=O)(=O)N4CCCC4)cc3)c2C(=O)NC)C1`, with “inactive”.
In the case of `COc1cccc(NC(=O)c2cc3ccccc3cc2OC)c1`, the outcome was inactive.
For `O=C(N/N=C/C(Cl)=C\c1ccccc1)c1cccs1`, the outcome was inactive.
Then `CCOc1ccc(-c2ccc(SC)nn2)cc1`, with “inactive”; and `O=C(Nc1ccc(Cl)cc1)OCc1ccccn1`, with “inactive”.
To `CC1CCN(c2nc3ccc(C(=O)O)cc3s2)CC1` belongs “inactive”; to `O=C(O)c1ccc(Nc2nc3c(s2)CCCC3)cc1`, “inactive”; to `Cc1c(C=O)c2cc(OCc3ccccc3)ccc2n1C`, “inactive”.
With `Cn1c(=O)c([N+](=O)[O-])c(-n2ccnc2)c2ccccc21`, the outcome was inactive.
Regarding `NCCCNc1nc(N)c([N+](=O)[O-])c(NC2CCCCC2)n1`, the outcome was inactive.
To `O=C(NC(=S)Nc1ccccn1)c1cccc([N+](=O)[O-])c1` belongs “inactive”; to `N/C(=N\OC(=O)c1ccccc1Cl)c1cccc([N+](=O)[O-])c1`, “inactive”; to `Cc1ccc2c(COC(=O)c3n[nH]c4ccccc34)cc(=O)oc2c1`, “inactive”.
Then `CC(C)(C)c1ccc(-c2noc(CCC(=O)NCc3ccco3)n2)cc1`, with “inactive”; and `Cc1cc(-n2c(SCC(=O)NCCC3=CCCCC3)nc3n[nH]c(C)c3c2=N)ccc1Cl`, with “inactive”.
To `CC(/C=N/NC(=O)c1cc(-c2ccncc2)nc2ccccc12)=C\c1ccco1` belongs “inactive”.
As to `Cc1cccc2sc(N(CCCN(C)C)C(=O)c3nc4ccccc4s3)nc12`, the result was inactive.
Then `COc1ccc(C)c2sc(N(CCN(C)C)C(=O)/C=C/c3cccs3)nc12`, with “inactive”.
To `Cn1nc([N+](=O)[O-])nc1S(C)(=O)=O` belongs “inactive”; to `COc1cccc(-c2nnc3n2N=C(C(C)(C)C)CS3)c1`, “inactive”; to `COC(=O)[C@@H]1C[C@]2(OC(=O)c3ccccc3)C=CC(=O)C[C@@H]2N1C(=O)OCc1ccccc1`, “inactive”.
To `Cc1occc1C(=O)N/N=C/c1ccc(OCc2ccccc2)cc1` belongs “inactive”.
As for `CC(=O)SC(C[N+](=O)[O-])c1cn(C(C)=O)c2ccccc12` (configuration not stated), the outcome was inactive.
Then `Cc1ccc(-c2cn3nc(C)c(C)nc3n2)cc1`, with “inactive”.
`O=C(Nc1ccc(-c2nc3ncccc3o2)cc1)c1ccc([N+](=O)[O-])o1`: the outcome was inactive.
Then `NC(=O)c1cc([N+](=O)[O-])ccc1NCc1ccc(N)cc1`, with “inactive”; and `COc1ccc(-c2csc(Nc3ccccn3)n2)cc1OC`, with “inactive”.
As to `CC1CCN(C(=O)c2cc3ccccc3o2)CC1`, the outcome was inactive.
As for `c1ccc(-c2cn3nc4c(nc3n2)CCCC4)cc1`, the result was inactive.
Then `O=S(=O)(CC(CN1CCCCC1)N1CCCCC1)c1ccc2ccccc2c1` (configuration not stated), with “inactive”; and `Cc1ccc(S(=O)(=O)CC(CN2CCCCC2)N2CCCCC2)cc1` (configuration not stated), with “inactive”; and `O=C(Nc1ccccc1F)C(=O)Nc1cccc2ccccc12`, with “inactive”.
On to `c1ccc(-n2ncc3c(NCc4cccs4)ncnc32)cc1`, for which the result was inactive.
As to `COc1cccc(/C=N/Nc2ncnc3c2ncn3Cc2ccccc2)c1O`, the outcome was inactive.
To `COc1cccc(C(=O)Nc2ccc3c(cc2=O)[C@@H](NC(C)=O)CCc2cc(OC)c(OC)c(OC)c2-3)c1` belongs “inactive”.
Regarding `CCc1nc2oc3ccc(C)cc3c(=O)c2cc1C(=O)OC`, the outcome was inactive.
For the compound `O=C(COC(=O)c1ccccc1C(=O)c1ccc(Cl)c([N+](=O)[O-])c1)NC1CC1`, the outcome was inactive.
Consider `Cc1cc(C(=O)O/N=C(\N)c2ccncc2)ccc1[N+](=O)[O-]`, for which the result was inactive.
To `CCCNC(=O)COC(=O)c1ccccc1C(=O)c1ccc(Cl)c([N+](=O)[O-])c1` belongs “inactive”.
Turning to `CNC(=O)COC(=O)c1ccccc1C(=O)c1ccc(Cl)c([N+](=O)[O-])c1`, the outcome was inactive.
For the compound `CCC(=O)Nc1cc(C(=O)OCC(=O)c2ccccc2Cl)ccc1C`, the outcome was inactive.
To `O=C(COC(=O)c1ccc(F)c([N+](=O)[O-])c1)NC(=O)NCc1ccccc1` belongs “inactive”; to `CC(=O)OCCNc1cc(Sc2nc3ccccc3[nH]2)c2nonc2c1[N+](=O)[O-]`, “inactive”.
Turning to `CNc1oc(/C=C/c2cccc(OC)c2)nc1C#N`, the outcome was inactive.
For the compound `Cc1ccc2oc(Nc3nc(C)c(C)c(C)n3)nc2c1`, the result was inactive.
In the case of `Cc1ccc2nc(-c3cccnc3)oc2c1`, the result was inactive.
Then `CC(C)c1ccc(/C=N/Nc2ccc(C(=O)O)cc2)cc1`, with “inactive”; and `O=C(NCc1csc(-c2cccs2)n1)C1CCC1`, with “inactive”; and `CCOc1ccc2nc(NC(=O)Cc3cccs3)sc2c1`, with “inactive”.
For the compound `CC(C)S(=O)(=O)c1csc(C(=O)Nc2ccc(F)cc2)c1N`, the result was inactive.
To `C=CCn1c(C)cc(C2=NNC(=NC(C)(C)C)SC2)c1C` belongs “inactive”; to `C=CCN=C1NN=C(c2ccc3c(c2)OCCO3)CS1`, “inactive”; to `O=C(NC1CC1)C1CCN(S(=O)(=O)c2ccc(Cl)c([N+](=O)[O-])c2)CC1`, “inactive”.
To `CC(C)CN=C(NS(=O)(=O)c1ccccc1)C(Cl)(Cl)Cl` belongs “inactive”.
To `O=C(CN1CCCCC1)Nc1scc2c1c(=O)oc1ccccc12` belongs “inactive”.
As to `CC(C)C(=O)N1CCN(c2ccc(NC(=O)c3ccc([N+](=O)[O-])o3)cc2)CC1`, the outcome was inactive.
Turning to `CN1CCN(c2ccccc2NC(=O)c2ccc([N+](=O)[O-])o2)CC1`, the result was inactive.
`CCN1CCN(/C=N/c2nc3c(s2)CCCC3)CC1`: the outcome was inactive.
Then `Oc1ccc(-c2nnc(SCC3CCCCC3)o2)cc1`, with “inactive”.
With `CC(=NNC(=S)N1CCN(c2ccccn2)CC1)c1nccs1`, the result was inactive.
To `O=C1CN(c2ccccc2)C(=S)N1C(=O)c1ccc(Br)cc1` belongs “inactive”; to `COc1ccc(C(=O)CN2Cc3ccccc3C2=N)cc1`, “inactive”.
Then `O=C(COC(=O)CCN1C(=O)/C(=C\C=C\c2ccccc2)SC1=S)Nc1cc(F)ccc1F`, with “inactive”; and `COc1cc(C(=O)Oc2c(CN3CCOCC3)cc(Cl)c3cccnc23)cc(OC)c1OC`, with “inactive”.
Regarding `C/C(=N\NC(=O)COc1ccccc1-c1ccccc1)c1ccccn1`, the result was inactive.
Then `CCOC(=O)COc1ccc2ccccc2c1/C=C/[N+](=O)[O-]`, with “inactive”; and `O=C(/C=C/c1ccc([N+](=O)[O-])s1)N1CCCCC1`, with “inactive”; and `O=C(Nc1ccc(Cl)cc1)N1CC=CCC1`, with “inactive”.
`NC(=O)c1c(NC(=O)c2cccnc2)sc2c1CCCCC2`: the outcome was inactive.
Take `O=C(N/N=C/c1cc([N+](=O)[O-])ccc1N1CCNCC1)c1ccc([N+](=O)[O-])cc1`: the result was inactive.
Regarding `OCC1CCCC(n2cnc3c(=S)nc[nH]c32)O1` (configuration not stated), the outcome was inactive.
With `CN(C)CCNC(=O)COc1ccc(C23CC4CC(CC(C4)C2)C3)cc1`, the outcome was inactive.
For `O=C(CSc1ccc(Cl)cc1)NC1CCCC1`, the result was inactive.
On to `N#CC1=C(c2ccccc2)/C(=C/c2ccccc2)OC1=O`, for which the result was inactive.
Then `Cc1cc(C=C2C(=O)c3ccccc3C2=O)c(C)n1-c1ccccc1`, with “inactive”; and `Cc1ccccc1-n1ncc2c([N+](=O)[O-])cc([N+](=O)[O-])cc21`, with “inactive”; and `Cc1cc2oc(=O)cc(C)c2cc1NC(=O)CCC(=O)O`, with “inactive”.
Take `Cn1c(SC2=CS(=O)(=O)c3ccccc32)nc2ccccc21`: the outcome was inactive.
As for `COc1ccc(C(=O)NC(=O)Nc2cc(C)ccn2)cc1`, the result was inactive.
Then `Cc1cnn(C(=S)NCCc2ccccc2)c1`, with “inactive”; and `Cc1cc(NCCCn2ccnc2)n2ncc(-c3ccccc3)c2n1`, with “inactive”.
In the case of `COc1ccc(C(=O)N/N=C/c2cc(Br)ccc2O)cc1OC`, the outcome was inactive.
To `CC(=O)c1ccc(N/C=C/C(=O)c2ccc(Br)cc2)cc1` belongs “inactive”; to `CCOc1cc(/C=C(/C#N)c2ccc(Cl)cc2)cc(Cl)c1OCC(=O)O`, “inactive”; to `O=[N+]([O-])c1ccc(N/N=C/C=C/c2ccco2)cc1`, “inactive”.
As for `CCC(=O)N1CCN(c2ccc(NC(=O)c3ccc([N+](=O)[O-])o3)cc2)CC1`, the outcome was inactive.
For `Cc1ccccc1C(=O)N1CCN(c2ccc(NC(=O)c3ccc([N+](=O)[O-])o3)cc2)CC1`, the result was inactive.
To `O=C(Nc1ccc(N2CCN(C(=O)c3ccc(Cl)cc3)CC2)cc1)c1ccc([N+](=O)[O-])o1` belongs “inactive”; to `CS(=O)(=O)N1CCN(c2ccc(NC(=O)c3ccc([N+](=O)[O-])o3)cc2)CC1`, “inactive”.
To `CC(C)(C)c1ccc(C(=O)Nc2ccc(CC(=O)O)cc2)o1` belongs “inactive”; to `Cn1c(COc2ccccc2Br)nc2ccccc21`, “inactive”.
To `C[C@H]1CCC[C@]2(C)C[C@H]3OC(=O)C(CN4CCCCCC4)[C@H]3C=C12` (some centres not stated) belongs “inactive”; to `COc1ccc(NC(=O)c2cc3ccccc3[nH]2)cc1`, “inactive”; to `COc1cc2nc(SCC(=O)NCc3ccco3)n(Cc3ccc(Cl)cc3)c(=O)c2cc1OC`, “inactive”.
As for `O=C(NCc1ccco1)c1ccc(COCC(F)(F)F)cc1`, the result was inactive.
For `CCN(C(=O)c1ccco1)c1nc(-c2ccc(OC)cc2)cs1`, the outcome was inactive.
